These results are taken from PubChem BioAssay AID2360 (The Scripps Research Institute Molecular Screening Center, 2010).

Screen size: about 1,900 compounds; about 85 (4%) were called active. These entries were drawn from the full list. Values without a mark were called inactive.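 How the source made its calls: active means mean PP5 inhibition over triplicate wells above about 9.5% taken from the earlier PP1 screen (limit read from the data); inactive means the rest.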

In general, inhibition refers to the drop in the measured response relative to a control, in per cent.

Chain of Serine/threonine-protein phosphatase 5 (Homo sapiens) (P53041 whole entry, looked up): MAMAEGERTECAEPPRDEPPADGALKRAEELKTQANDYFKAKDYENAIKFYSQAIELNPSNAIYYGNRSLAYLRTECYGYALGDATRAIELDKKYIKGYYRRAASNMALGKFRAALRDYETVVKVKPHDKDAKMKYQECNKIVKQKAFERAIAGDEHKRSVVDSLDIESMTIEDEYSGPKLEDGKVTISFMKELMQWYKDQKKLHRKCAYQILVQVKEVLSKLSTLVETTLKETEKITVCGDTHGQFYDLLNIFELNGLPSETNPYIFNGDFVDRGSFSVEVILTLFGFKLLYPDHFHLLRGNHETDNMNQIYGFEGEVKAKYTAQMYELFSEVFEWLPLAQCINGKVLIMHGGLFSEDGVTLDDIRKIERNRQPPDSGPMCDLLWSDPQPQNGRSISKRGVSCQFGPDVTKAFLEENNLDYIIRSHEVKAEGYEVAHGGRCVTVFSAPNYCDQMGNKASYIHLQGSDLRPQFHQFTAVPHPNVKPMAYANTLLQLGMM

This assay has as its target Serine/threonine-protein phosphatase 5 (Homo sapiens) (UniProt P53041). In words: PP5 phosphatase inhibition by PP1 hits, confirmation, counter-screen for PP1 inhibitor project, biochemical, fluorescence, triplicate (AID 2360). The conditions noted are these: purified PP5c, OMFP fluorescence; at 6.7 µM; stronger effect = higher value.
In the case of `CCCCCCCCCCOC(=O)Cn1c(COc2ccc(C)cc2)[n+](C)c2ccccc21`, the inhibition was 1.37%. On to `OCCNc1nc(Nc2ccc(Cl)c(Cl)c2)nc2ccccc12`, for which the inhibition is 6.65%. The result for `CC(=O)c1ccc(N2CCN(S(=O)(=O)c3ccc4c(c3)CC(=O)N4C)CC2)cc1` reads 2.4%; that for `Cc1ccc(Nc2nc(CSc3nnnn3-c3ccccc3)cc(=O)[nH]2)cc1`, -0.66%. In the case of `CCCCn1c(SCc2ncc(-c3ccccc3)o2)nc2cc(S(N)(=O)=O)ccc21` it was -3.7%; in that of `C=CCn1c(=NC(=O)c2ccc(S(=O)(=O)N3CCCC3)cc2)sc2cc(NC(C)=O)ccc21`, -0.04%; in that of `Oc1c(CN2CCN(c3ccc(F)cc3)CC2)cc(Cl)c2cccnc12`, 2.27%.

For `Cc1ccc2nc(N3C(=O)C(O)=C(C(=O)c4ccco4)C3c3cccc(O)c3)sc2c1` (centres undefined), the inhibition is -0.83%.

As for `O=C1c2cccc(OCC(=O)N3N=C(c4cccs4)CC3c3ccc(F)cc3)c2CCN1Cc1ccccc1` (centres undefined), the inhibition is -2.07%. On to `O=[N+]([O-])c1ccccc1/C=N/n1c(COc2ccccc2)n[nH]c1=S`, for which the inhibition is -5.54%. In the case of `Nc1ccc2nc3c(=O)[nH]c(=S)[nH]c3nc2c1` it was 15% (active); in that of `OCCCN1c2ccccc2Nc2nnc(-c3ccccc3)cc21`, 4.57%; in that of `C/C(CC(O)(/C=N/O)c1ccccc1)=N\O` (centres undefined), -4.09%. In the case of `Cc1ccc(-c2nn(-c3ccccc3)cc2/C=C2\SC(=S)N(CCCCCC(=O)O)C2=O)o1` it was 1.44%; in that of `C=CCn1c(=S)[nH]c2scc(-c3ccco3)c2c1=O`, 1.52%. Consider `Cc1nc2c(C(=O)NCc3ccc4c(c3)OCO4)c[nH]n2c(=O)c1Cc1ccccc1F`, for which the inhibition was 0.13%. Regarding `Cc1ccc(OCC(=O)Nc2ccc(-c3nnc(-c4ccco4)o3)cc2)cc1`, the inhibition was -4.22%. In the case of `CC(C)(C)Nc1nc(-c2ccccn2)nc2ccccc12` it was -4.55%; in that of `CCOc1ccc(NC(=O)c2ccc(NC(=O)COC(=O)c3ccc(NC(=O)CC#N)cc3)cc2)cc1`, -3.12%; in that of `Cc1ccc(CSCC2Nc3ccc(C(=O)N4CCN(c5ccc(F)cc5)CC4)cc3NC2=O)cc1` (centres undefined), -0.12%. On to `O=C(Nc1nnc(-c2ccccc2)o1)c1cc(-c2cccs2)nc2ccccc12`, for which the inhibition is -6.61%. In the case of `O=C(COC(=O)c1ccc(Oc2ccccc2)cc1)Nc1nnc(-c2ccccc2)o1`, the inhibition was -5.1%. In the case of `C#CCOCCOCCOCCNc1nc(N2CCN(C(=O)CCCCCCCCCCNC(=O)Cn3cc(CCCCCN)nn3)CC2)nc(N2CCN(C(=O)CCCCCCCCCCNC(=O)[C@H](CO)n3cc(CCCSC)nn3)CC2)n1` it was 0.18%; in that of `O=[N+]([O-])/C=C/c1ccc2c(ccn2Cc2ccccc2)c1`, -1.11%. Turning to `CC(C)OC(=O)c1cc(NC(=O)C2C3CCC(O3)C2C(=O)O)cc(C(=O)OC(C)C)c1` (centres undefined), the inhibition was 9.52%.

In the case of `O=C(N=C1SC2CS(=O)(=O)CC2N1c1cc(Cl)ccc1Cl)C1CC1` (centres undefined), the inhibition was -3.78%. For `CSc1ccc(/C=N\NC(=O)COc2ccc(Cl)cc2Br)cc1`, the inhibition was -2.43%.

As to `CCCOc1ccc(C2C(C(=O)c3ccc(C)o3)=C(O)C(=O)N2CCCn2ccnc2)cc1` (centres undefined), the inhibition is 2.29%.

In the case of `O=C(CSc1nnc(C2CC2)n1Cc1ccccc1)Nc1cccnc1Cl`, the inhibition was -2.71%. In the case of `COCCCNC(=O)C1CC(=O)N(c2ccc(C)cc2)C1` (centres undefined) it was -1.02%; in that of `Clc1ccc2c(c1)C1=C(C(c3ccncc3)O2)C(c2ccc(Br)cc2)n2ncnc2N1` (centres undefined), 2.48%.

Regarding `CCC(=C/c1sc2ccc3ccccc3c2[n+]1C)/C=C1\Sc2ccc3ccccc3c2N1C`, the inhibition is 0.84%. The result for `C=CCN(CC=C)S(=O)(=O)c1ccc(C(=O)Nc2nc3c(s2)CCc2ccccc2-3)cc1` reads -1.58%; that for `O=C(Nc1nc(-c2ccco2)c(-c2ccco2)s1)c1ccco1`, 0.46%.

Turning to `O=C(/C=C/c1ccc(F)cc1)NC(=S)NNC(=O)c1cccnc1`, the inhibition was -1.96%.

`Cc1ccc(NC(=O)COc2ccc(/C=C3/NC(=O)NC3=O)cc2)cc1`: the inhibition is -6.15%.

For `COc1cnc(-c2ccccn2)nc1Oc1ccc(C(C)(C)C)cc1`, the inhibition is 1.77%.

For the compound `NC(N)=N/N=C/c1ccc(OCc2ccc(Cl)cc2Cl)cc1`, the inhibition is -2.25%.

Consider `Clc1ccc(-n2nnnc2-c2cnc(-c3ccccn3)nc2-c2cccs2)cc1`, for which the inhibition is -0.17%.
